Assay outcomes from PubChem BioAssay.
Pf growth 48h: P. falciparum growth inhibition at 48 hours (one generation); P. falciparum luciferase growth in erythrocytes, 48 h; Potency, µM (highest dose often 28.7 µM), for the others: at the top dose activity change, negative = inhibition, actives largely listed as inhibitors; hit rate 5.9% among 310,000; also: potency is read from the fitted curve at half-maximal effect; % is scaled to controls: 0 for no effect and ±100 for the full control effect
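Firefly luciferase activity from engineered P. falciparum reports growth; inhibitors lower the luminescent signal. Cultures contained 2% hematocrit erythrocytes at 0.1% final parasitemia.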
SARS PLP yeast: inhibitors of SARS-CoV papain-like protease in yeast | Potency, µM (series often up to 32.9 µM), inactives show at the top dose activity, positive = growth rescue, actives largely listed as activators | hit rate 0.19% among 330,000 | S. cerevisiae expressing SARS-CoV PLpro, growth rescue; calls by dose curve; also: potency is read from the fitted curve at half-maximal effect; 0% is about no effect; nearly all actives have a fitted effect of over 55% in size
Shiga inhibitor: inhibitors of Shiga toxin in Vero cells. Vero cells, Shiga toxin protein synthesis inhibition reporter. inhibition, % at 38.7 µM. hit rate 9.2% among 290,000; in the data active = inhibition mostly above about 28%, no sharp cut-off; inactive = mostly below about 43%; also: 0% is about no effect
Cycloheximide cs: affects cycloheximide protein synthesis inhibition readout, counter-screen. AID 2314. cell reporter, cycloheximide protein synthesis inhibition counterscreen. max response, %. hit rate 12% among 300,000; in the data active = max response mostly above about 13%, no sharp cut-off; inactive = mostly below about 14%; also: read at 38.3 µM for the half of the compounds with a filed dose; 0% is about no effect
Pf growth 96h: inhibits malaria parasite growth, 96 h. P. falciparum luciferase reporter growth, 96 h. Potency, µM (titrated, usually from 28.7 µM), without a hit: top-dose activity change, negative = inhibition, usual class: inhibitors. hit rate 6.9% among 320,000. AID 504834; also: potency is read from the fitted curve at half-maximal effect; % is scaled to controls: 0 for no effect and ±100 for the full control effect
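Readout is luminescence from an integrated firefly luciferase in P. falciparum. Red cells, 2% hematocrit and 0.05% parasitemia final, were cultured with compound through two parasite generations (96 hours) at 37 C, 5% CO2.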
AMA1 RON2 block: AMA1-RON2 (P. falciparum) interaction inhibition; AlphaScreen AMA1-biotinylated RON2 peptide binding; Potency, µM (series often up to 58.2 µM), without a hit: at the highest dose activity change, negative = inhibition, usual class: inhibitors; hit rate 0.2% among 360,000;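 also: potency is read from the fitted curve at half-maximal effect; 0% = vehicle wells and -100% = peptide control; nearly all actives have a fitted effect of over 45% in size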
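AMA1 (3D7) with his tag at 25 nM final met compounds first, then biotinylated RON2 peptide at 25 nM; detection used donor plus acceptor beads, 10 µg/mL apiece, read by AlphaScreen after 30 min at room temperature.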
Active calls of the source: *; ? = inconclusive; / = no result given. This is a sample that favours compounds with a hit; in the whole collection about 19% have one here. Unless noted, calls follow the shape of the dose curve; as a rule, active = well fitted curve in the direction sought with a large enough effect; inconclusive = small, poorly fitted or top-dose-only effect, or another doubt; inactive = no such curve, though single readings can be large; an effect the other way counts as inactive or inconclusive.

SMILES	Pf growth 48h	SARS PLP yeast	Shiga inhibitor	Cycloheximide cs	Pf growth 96h	AMA1 RON2 block
CC(=O)Nc1ccc(NC(=O)CSc2nccn2Cc2ccco2)cc1	41%	1%	60*	17*	41%	-1%
C[C@H](N)C(=O)N[C@@H](Cc1ccc(F)cc1)C(=O)N[C@@H](CCCN=C(N)N)C(=O)N[C@@H](CC1CCCCC1)C(=O)N[C@@H](CCCCN=C(N)N)C(=O)N[C@@H](Cc1ccc(O)cc1)C(N)=O	/	/	-6	7	/	/
COc1ccc(CN2CCC[C@]3(N[C@H](c4ccc(OC)cc4)[C@@H]4C(=O)N(C)C(=O)[C@@H]43)C2=O)cc1	/	/	/	/	/	-4%
CNC(=S)NCc1ccc2[nH]c(C)cc2c1	-1%	-1%	19	18	0%	21%
Fc1ccc(-n2cc(-c3ccccc3)[n+]3c2SCC3)cc1	?	1%	-6	-4	?	-1%
C/C(=N\NC(=O)CN(c1ccc(Oc2ccccc2)cc1)S(C)(=O)=O)C(C)(C)C	?	-2%	39	33*	48%	5%
Cc1ccc(CNc2ncc(-c3ccccc3)n2C)o1	21%	-1%	20	25*	2%	?
CCOc1ccc(N2C(=O)CC(N)C2=O)cc1 (stereo not given)	-11%	-119%	5	-3	-6%	-2%
O=C(CN1C(=O)NC2(CCCC2)C1=O)Nc1cccc(-c2nnc3n2CCCCC3)c1	-6%	1%	-4	-3	7.4µM*	11%
COc1ccc(NC(=O)CCCn2c(=O)c3sccc3n(Cc3ccccc3)c2=O)cc1	?	?	9	26*	?	5%
Cc1ccc(NC(=O)Nc2ccc3c(c2)C(=O)OC3)cc1Cl	8%	2%	-2	3	18%	-4%
COc1ccc(NC(=O)N2CCC(c3ccccc3)C2)c(OC)c1 (stereo not given)	/	-6%	23	7	19%	-7%
O=c1[nH]c(COc2ccccc2)nc2ccccc12	/	0%	49*	25*	127%	5%
COc1ccc(-c2sc3ccc(OC)cc3c2C#Cc2cncn2C)cc1	/	-9%	/	/	/	-1%
COc1ccc2nc(NC(=O)CSc3nc(C)cc(=O)[nH]3)sc2c1	26%	0%	31	27*	/	-11%
O=C1NC[C@H](CCCCN2C[C@H](Cc3ccc(O)cc3)N(Cc3ccccc3)C(=O)C2=O)N(CCc2ccccc2)C1=O	/	/	/	/	/	-5%
Cc1cc(CNC(=O)COc2ccccc2F)c2ccccc2n1	96%	-1%	87*	37*	36%	-6%
CCS(=O)(=O)N1CCN(c2ccccc2F)CC1	13%	6%	-17	-1	24%	-1%
CCC1=Nc2cc(C(=O)NCc3ccco3)ccc2Sc2ccc(C)cc21	1.3µM*	-51%	-12	2	25%	-12%
COc1ccc(N=Nc2n(C)c3ccccc3[n+]2C)cc1	0.74µM*	-3%	-19	-2	0.52µM*	/
CC1CCN(S(=O)(=O)c2ccc(C(=O)NCc3ccco3)cc2)CC1	2.1µM*	-1%	-6	-1	0%	-2%
Cc1ccc2nc(-c3cc(-c4ccccc4)no3)cn2c1	163%	-2%	114*	49*	251%	-12%
CN(C(=O)COC(=O)C1CSC2(C)CCC(=O)N12)c1ccccc1 (stereo not given)	-19%	-2%	/	/	7%	-5%
COc1ccc(C2(OC)Oc3cc(OC)ccc3C(=O)C2(O)OC)cc1 (stereo not given)	/	/	/	/	/	-12%
Cc1ccc(CNC(=O)N[C@@H](Cc2ccccc2)C(=O)O)cc1	4%	2%	2	-4	-26%	-4%
SMILES	Pf growth 48h	SARS PLP yeast	Shiga inhibitor	Cycloheximide cs	Pf growth 96h	AMA1 RON2 block
CC1=Nc2ccc(Br)cc2C(c2ccccc2)N1CC(=O)O (stereo not given)	7%	1%	-4	-2	6%	17%
O=C1C(NS(=O)(=O)c2ccccc2)=C(N2CCN(c3ccc(F)cc3)CC2)C(=O)c2ccccc21	13µM*	5%	26	6	?	18µM*
CCOc1ccc(NC(=O)Nc2ccon2)cc1	115%	-7%	58*	39*	19%	-11%
COc1ccc(-c2noc(-c3ccc(Br)o3)n2)cc1OC	50%	1%	6	10	/	7%
O=C(O)C1CC(O)CN1C(=O)c1ccco1 (stereo not given)	?	3%	-2	-2	42%	-1%
COC(=O)c1c(NC(=O)C2CCCCC2C(=O)O)sc2c1CCCCC2 (stereo not given)	-5%	0%	84*	40*	-5%	-18%
CS(=O)(=O)Nc1cccc2[nH]ncc12	0%	0%	-1	-3	14%	0%
CCOc1ccc(N/C(C)=C\C(=O)c2ccc3c(c2)OCCO3)cc1	?	0%	86*	50*	22%	-19%
Cc1ccc(NC(=O)CC2OC(=O)c3ccccc32)cc1S(=O)(=O)N1CCCCCC1 (stereo not given)	8.3µM*	-2%	/	/	?	-3%
COc1ccc(C2CC(c3ccccc3)=NN2C(=O)COC(=O)C2(C)CC2(Cl)Cl)cc1 (stereo not given)	?	-7%	7	7	9.3µM*	-18%
COc1ccc(CCNC(=O)CC(=O)NCCc2ccc(OC)cc2)cc1	?	0%	-3	-2	-2%	15%
O=S(=O)(CS(=O)(=O)c1ccccc1)c1ccccc1	/	/	/	/	/	-8%
CC(=O)N(CC1CCCO1)c1nnc(-c2ccccn2)s1 (stereo not given)	38%	17%	42	22	-6%	25%
CCN(CC)S(=O)(=O)c1cc(NC(=O)Cn2ncc(Cl)c(Cl)c2=O)ccc1C	?	1%	-12	32*	-25%	2%
COc1ccc(OC)c(S(=O)(=O)NC2CCSc3ccccc32)c1 (stereo not given)	-4%	-2%	-5	6	-25%	0%
CCCCCCCCCC(=O)O[C@H]1CC[C@H]2[C@@H]3CCC4=CC(=O)CC[C@]4(C)[C@H]3CC[C@]12C	12µM*	/	/	/	8.5µM*	/
Cc1ccc(-c2cn3c(=O)cc(C)[nH]c3n2)cc1	144%	5%	49	26*	393%	2%
CCCCCCCCN1C(=O)[C@H](CC(=O)N2CCN(C(=O)C3CC3)CC2)C[C@@]2(C(=O)OC)CCCCC=C12	/	/	/	/	/	-3%
O=C(NCc1cccnc1)c1cc(C2CCCCN2C(=O)c2ccc(Cl)cc2)on1 (stereo not given)	/	/	/	/	/	-1%
